Assay outcomes (PubChem)
Sampled rows, rich in hits. Any-hit rate of the full collection: about 3.1%.
PLK1 PBD block = qHTS for Inhibitors of PLK1-PDB (polo-like kinase 1 - polo-box domain): Primary Screen; Plk1 PBD binding of FITC phosphopeptide, fluorescence polarization; Potency, µM, without a hit: max response, negative = inhibition, actives largely listed as inhibitors; 2.8% of 360,000 active; note: potency is the fitted concentration of half-maximal effect; series mostly up to about 57 µM; nearly all actives have a fitted effect of over 65% in size
PI4K2A block = qHTS for small molecular inhibitors of PI4K2A; purified PI4K2A, ADP-Glo luminescence, 1 h; stronger effect = lower value; activity change, negative = inhibition, % at 76.9 µM; 0.13% of 420,000 active; AID 1346378, 2018; in the data active = activity change below about -50%; inconclusive = mostly about -30% to -49%;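 note: -100% = wells without enzyme as full effect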
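ADP-Glo luminescence measured ADP generated by PI4K2A enzyme (4 ug/mL before mixing) with 1.2 mM PI substrate (pre-mix) and 300 microM ATP (pre-mix). Tris pH7.5 buffer with MgCl2, Triton X-100; 1 h reaction at ambient temperature.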
KAT2A inh = qHTS Assay for Inhibitors of GCN5L2. 0.21% of 390,000 active. GCN5L2 HAT assay, ThioGlo1 CoA-SH fluorescence. Potency, µM (doses to about 58.9 µM), inactives show at the highest dose activity change, negative = inhibition, usual class: inhibitors; note: potency is the fitted concentration of half-maximal effect
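Enzyme at 20nM final was mixed with library compounds for 15 min at room temperature. Peptide H3(1-25) at 75uM, acetyl-CoA at 70uM and ThioGlo1 at 50uM were then added. Plates were read immediately and after 20 min (Ex340nm/Em540nm).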
GLS inh = qHTS for Inhibitors of Glutaminase (GLS). Glutaminase kidney isoform, mitochondrial (Homo sapiens), O94925. GLS enzymatic activity, qHTS titration. Potency, µM (highest dose often 45.5 µM), for inactives: at the top dose activity change, negative = inhibition, actives largely listed as inhibitors. 0.21% of 410,000 active; note: potency is the fitted concentration of half-maximal effect
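Coupled fluorescence readout: glutamate oxidase/HRP/Amplex Red detect glutamate formed by hKGA from L-glutamine (1 mM solution added). Buffer 45 mM KH2PO4 pH 8.2, 0.02% Tween-20; reads at t0 and 30 min RT.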
VDR inhibitor = Inhibitors of the vitamin D receptor (VDR): qHTS; VDR-SRC2-3 peptide fluorescence polarization, 2 h; Potency, µM, for the others: max response, negative = inhibition, hits mostly inhibitors; 0.93% of 400,000 active; note: potency is the fitted concentration of half-maximal effect
Target sequence (P11473 whole entry, looked up): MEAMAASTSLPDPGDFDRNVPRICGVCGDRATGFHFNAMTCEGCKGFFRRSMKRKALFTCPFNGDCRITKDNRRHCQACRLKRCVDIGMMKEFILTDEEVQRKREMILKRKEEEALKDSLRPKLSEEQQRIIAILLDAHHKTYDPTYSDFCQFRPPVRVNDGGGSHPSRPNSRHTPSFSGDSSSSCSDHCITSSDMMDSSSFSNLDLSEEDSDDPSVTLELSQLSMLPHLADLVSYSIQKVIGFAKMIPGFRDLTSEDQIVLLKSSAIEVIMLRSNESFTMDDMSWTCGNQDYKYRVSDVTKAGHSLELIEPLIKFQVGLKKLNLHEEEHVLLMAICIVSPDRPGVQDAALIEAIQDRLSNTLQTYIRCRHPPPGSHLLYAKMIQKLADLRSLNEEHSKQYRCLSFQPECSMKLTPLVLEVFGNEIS
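FP read-out; VDR + SRC2-3 coactivator peptide; 23 nl compound by pintool; 2 h RT incubation; reagents held at 4 deg C, protected from light.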
* marks the source's active call; other numbers are inactive results. Unless noted, calls come from the whole dose curve; as a rule, active = well fitted curve in the direction sought with a large enough effect; inconclusive = small, poorly fitted or top-dose-only effect, or another doubt; inactive = no such curve, though single readings can be large; an effect the other way counts as inactive or inconclusive. Unless noted, % is set by controls: 0 for no effect and ±100 for the full control effect.

O=C(CCl)N1CCN2C(=O)c3ccccc3C12c1ccc(Cl)cc1 (centres undefined) was read as PLK1 PBD block inconclusive, PI4K2A block 0, KAT2A inh -13%, GLS inh -14% and VDR inhibitor inconclusive.
Cc1c(C(=O)O)cnc2c([N+](=O)[O-])cnn12 was read as PLK1 PBD block 3.4µM*, PI4K2A block -2, KAT2A inh -1%, GLS inh inconclusive and VDR inhibitor 35µM*.
`Cc1c(NC(=O)c2ccc(N3CCC(C)CC3)c([N+](=O)[O-])c2)cccc1-c1nc2ccccc2o1` gave PI4K2A block 3, KAT2A inh 5%, GLS inh -20% and VDR inhibitor -7%.
`CC(C)N1C(=O)/C(=C/c2nc3ccccc3c(=O)n2-c2ccccc2)c2ccccc21` gave PLK1 PBD block -10%, PI4K2A block 2, KAT2A inh -5%, GLS inh -2% and VDR inhibitor 71µM*.
For COc1cc(/C=C2/SC(=O)NC2=O)ccc1OCc1ccccc1 the results were PLK1 PBD block inconclusive, PI4K2A block 0, KAT2A inh -2%, GLS inh 3% and VDR inhibitor 16%.
For Cc1nn2cc(-c3ncc(C(F)(F)F)cc3Cl)cnc2c1Br the results were PLK1 PBD block 24µM*, PI4K2A block -2, KAT2A inh -2%, GLS inh 0% and VDR inhibitor -12%.
Nc1cc(N)nc(SCC(=O)NNC(=O)Cc2ccccc2)n1 was read as PLK1 PBD block -6%, PI4K2A block 3, KAT2A inh 0%, GLS inh 0% and VDR inhibitor 8%.
Screening CC(=C(CCOC(=O)C(C)C)SSC(CCOC(=O)C(C)C)=C(C)N(C=O)Cc1cnc(C)nc1N)N(C=O)Cc1cnc(C)nc1N returned PI4K2A block -3.
For O=C1OCCN1C(=O)[C@H]1[C@H](c2ccccc2)C(c2ccccc2)=NN1c1ccccc1 the results were PLK1 PBD block 0%, PI4K2A block -8, KAT2A inh 28µM*, GLS inh -7% and VDR inhibitor -16%.
`COC(=O)c1ccc(COC(=O)c2ccc(SC)cc2OC)cc1` gave PLK1 PBD block 27µM*, PI4K2A block 1, KAT2A inh -1%, GLS inh 30% and VDR inhibitor inconclusive.
`COCCn1nnnc1C(c1ccc(C)cc1)N1CCN(Cc2ccc3c(c2)OCO3)CC1` (centres undefined) gave PLK1 PBD block 24µM*, PI4K2A block 4, KAT2A inh -2%, GLS inh 9% and VDR inhibitor -11%.
`COc1ccc(N2C(=O)C(Cl)=C(Nc3ccccc3O)C2=O)cc1` gave PLK1 PBD block 12µM*, PI4K2A block 1, KAT2A inh -2%, GLS inh -11% and VDR inhibitor -28%.
`CC[C@@H]1OC(=O)C[C@H](O)[C@@H](C)[C@@H](O[C@H]2O[C@@H](C)[C@H](O[C@@H]3C[C@](C)(O)[C@H](O)[C@@H](C)O3)[C@@H](N(C)C)[C@@H]2O)[C@@H](C=O)C[C@@H](C)C(=O)/C=C/C(C)=C[C@@H]1CO[C@H]1O[C@@H](C)[C@H](O)[C@H](OC)[C@@H]1OC` gave GLS inh 21%.
For O=C(NC1CCCC1)C(c1cccnc1)N(CCc1ccccc1)C(=O)c1ccco1 (centres undefined) the results were PLK1 PBD block -18%, PI4K2A block -2, KAT2A inh -3%, GLS inh 0% and VDR inhibitor -9%.
Screening O=C(/C=C/c1cccc([N+](=O)[O-])c1)Nc1cc(C(=O)O)cc(C(=O)O)c1 returned PLK1 PBD block 11µM*, PI4K2A block -2, KAT2A inh -4%, GLS inh inconclusive and VDR inhibitor 35µM*.
`O=C(NN1C(=O)/C(=C/C=C/c2ccco2)SC1=S)c1ccccc1O` gave PLK1 PBD block 6.7µM*, PI4K2A block -24, KAT2A inh inconclusive, GLS inh 57% and VDR inhibitor 46%.
For CCOc1ccc(NC(=S)NS(=O)(=O)c2cc(Br)ccc2OCC)cc1 the results were PLK1 PBD block 12µM*, PI4K2A block 1, GLS inh 16% and VDR inhibitor inconclusive.
For Cc1ccc(C2=NS(=O)(=O)N(C)C(C(=O)Nc3ccc(F)cc3F)=C2)cc1 the results were PLK1 PBD block -4%, PI4K2A block 4, KAT2A inh inconclusive, GLS inh -4% and VDR inhibitor -13%.
O=C(N/N=C/c1ccc(O)c(O)c1)c1cc(-c2ccccc2)nc2ccccc12 was read as PLK1 PBD block 2%, PI4K2A block -2, KAT2A inh -11%, GLS inh 13µM* and VDR inhibitor -9%.
Screening COc1cccc(/C=C2\CC3(OC(=O)c4cccc(F)c4)CCCN2C3)c1 (centres undefined) returned PI4K2A block -1.
Screening O=C(COC(=O)Cn1nnc2ccccc21)Nc1ccccc1Br returned PLK1 PBD block 30µM*, PI4K2A block 0, KAT2A inh -2%, GLS inh -12% and VDR inhibitor inconclusive.
`NC(C(=O)O)c1cc(O)c(Cl)c(O)c1` (centres undefined) gave KAT2A inh 32µM* and VDR inhibitor 2%.
O=S(=O)(Nc1ncnc2sc3c(c12)CCC3)c1ccc2ccccc2c1 was read as PLK1 PBD block 34µM*, PI4K2A block -12, KAT2A inh inconclusive, GLS inh 7% and VDR inhibitor 19%.
For COC(=O)c1sccc1NC(=O)c1ccc2c(c1)OCO2 the results were PLK1 PBD block -5%, PI4K2A block -3, KAT2A inh -3%, GLS inh -14% and VDR inhibitor 1%.
For COc1ccc(C(=O)N(Cc2ccccc2)Cc2ccc(OC)c(COc3ccc(NC(C)=O)cc3)c2)cc1 the results were VDR inhibitor -10%.
`c1ccc2c(c1)[nH]c1nc(SCCN3CCOCC3)nnc12` gave PLK1 PBD block 27µM*, PI4K2A block 9, KAT2A inh -8%, GLS inh 7% and VDR inhibitor -1%.
COc1cc(/C=C/[N+](=O)[O-])ccc1OC(=O)c1cc2ccccc2oc1=O was read as PLK1 PBD block 13µM*, PI4K2A block 0, KAT2A inh -13%, GLS inh -1% and VDR inhibitor inconclusive.
`Cc1cccc(CCNC(=O)c2nc(-c3ccc(Cl)cc3)n3c2CCCCC3)c1` gave PI4K2A block 3, KAT2A inh -16%, GLS inh 7% and VDR inhibitor -2%.
For CCCCNC(=O)N1CCc2ccccc2C1 the results were PLK1 PBD block 30µM*, PI4K2A block -8, KAT2A inh 2%, GLS inh 11% and VDR inhibitor inconclusive.
Screening Clc1ccc(Cn2nnc(-c3ccccc3)n2)cc1 returned PLK1 PBD block -19%, PI4K2A block -2, KAT2A inh -7%, GLS inh -2% and VDR inhibitor -3%.
`CCCCCCCCSc1nnc2[nH]c(=O)cc(N)n12` gave PLK1 PBD block 3.4µM*, PI4K2A block 3, KAT2A inh -6%, GLS inh -4% and VDR inhibitor inconclusive.
Screening CNC1CCc2cc(OC)c(OC)c(OC)c2-c2ccc(OC)c(=O)cc21 (centres undefined) returned KAT2A inh -11%, GLS inh -6% and VDR inhibitor -3%.
`FC(F)Oc1ccc(NC(=S)NNc2ccnc3cc(Cl)ccc23)cc1` gave PLK1 PBD block -20%, PI4K2A block -1, KAT2A inh -1%, GLS inh -2% and VDR inhibitor 35µM*.
Screening CC(=O)NC(CCC(N)=O)C(=O)O (centres undefined) returned GLS inh -6%.
